Assay results: PubChem BioAssay AID602449 (Sanford-Burnham Center for Chemical Genomics, 2012)
Among all 360,000 compounds or so, about 5,000 (1.4%) were called active.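 The calls were made as follows: active = inhibition of 50% or more, scaled per plate between neutral and stimulator controls; inactive = the rest.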 Shown is part of a subset that was picked to be rich in actives.

Assay: mitochondrial permeability transition pore inhibitors, primary screen, biochemical, isolated mouse mitochondria, absorbance (AID 602449);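 also: 0% = DMSO wells given calcium and 100% = 1 mM EGTA wells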
Details: Ca2+ swelling absorbance, 30 min, at 10 µM, hits give high values

inhibition, inactive:
O=C(COC(=O)CNC(=O)c1ccco1)Nc1ccc(F)cc1 -1.2%
Cc1ccc(OC(=O)c2c(C)nn(-c3ccccc3)c2C)cc1 -0.9%
O=C(OC(C(=O)NC1CCCC1)c1ccc(F)cc1)c1ccno1 (configuration not stated) -3.3%
O=C(CNC(=O)c1ccccc1Br)NNC(=O)c1cccs1 -3.3%
COC(=O)/C(C#N)=C/c1occc1C 1.6%
CCN1CCC2(CC1)N=C(c1ccc(F)cc1)C(=S)N2C(=O)c1ccc(C)cc1 -2.8%
Cc1nc2scc(-c3cccs3)c2c(=O)n1N -3.1%
OC[C@@H]1CN(Cc2ccc(-c3ccccc3)cc2)C[C@H](n2cnc3c(NC4CCCC4)ncnc32)O1 17.2%
CCOC(=O)C1(Cc2ccc(O)cc2)NC(c2ccccc2F)C2C(=O)N(C)C(=O)C21 (configuration not stated) -1.2%
COc1ccc(OC)c(S(=O)(=O)N(C)CC(=O)N2CCN(c3ccccc3)CC2)c1 -2.8%
C[C@H](NC(=O)NCCc1ccccc1)C(=O)O -2.9%
CCOc1ccc(C(O)Cn2c(=N)n(CCN3CCCCC3)c3ccccc32)cc1 (configuration not stated) 3.5%
CNS(=O)(=O)c1ccc(NC(=O)Nc2ccc3c(c2)OCO3)cc1 0.6%
COc1cc(C(=O)Nc2cc(C(F)(F)F)ccc2-n2cncn2)cc(OC)c1OC -0.1%
COc1ccc(CCN=C2SCC(=O)N2C)cc1OC -1.1%
CC(=O)c1c(C)[nH]c(C(=O)OCC(=O)Nc2c(C)cccc2C)c1C 1.5%
CC(C)(C)n1c(=O)[nH]c2c(c1=O)CCC2 -1.7%
Cc1cc(=O)cc(C)n1-c1ccc(Cl)c(Cl)c1 -0.1%
O=C(CSc1nnc(-c2cccs2)n1Cc1ccco1)c1ccc2c(c1)OCO2 -1.2%
O=[N+]([O-])c1c(NCCO)cc(Sc2nc3ccccc3s2)c2nonc12 4.8%
CCCNC(=O)NCc1ccc(N2CCCC2=O)cc1 2.2%
O=C(C1Cc2ccccc2CN1C(=O)c1ccco1)N1CCN(c2ccccc2)CC1 (configuration not stated) 0.7%
COc1ccc(S(=O)(=O)NNC(=O)Nc2ccc(C)cc2)c(OC)c1 -0.8%
C=CCNC(=O)CCCOc1cccc(C)c1 1.5%
CCN(CC)CCOC(=O)c1ccc(NC(=O)CNC(=O)c2ccccc2)cc1 -3.4%
COc1ccc(C(O)c2nc(-c3ccc4c(c3)OCO4)cs2)cc1 (configuration not stated) 2.5%
O=S(=O)(Nc1ccc(Cl)cn1)c1cnc(Cl)c(Br)c1 12.7%
Cc1ccc(CNC(=O)CCC(=O)N2CC(C)Sc3ccccc32)cc1 (configuration not stated) -1.8%
COc1ccc([N+](=O)[O-])cc1NCC(=O)c1ccc(C)cc1 0.6%
Cc1c(C)c(C)c(S(=O)(=O)N2CCC3(CC2)OCCO3)c(C)c1C -0.6%
C#CCCCc1nc2ccccc2c(=O)n1N 5.8%
O=C(CN1CCN(C(=S)NC2CCCC2)CC1)Nc1ccc(Oc2ccccc2)cc1 5.8%
OC(COc1ccc(CN2CCSCC2)cc1)CN1CCCCC1 (configuration not stated) 1.1%
CCCN(C(=O)c1nc2nccc(C)n2n1)c1c(N)n(Cc2ccccc2)c(=O)[nH]c1=O -2.3%
CS(=O)(=O)N(Cc1ccccc1)c1ccc(C(=O)NN=C2CCCCCC2)cc1 0.9%
COC(=O)C(Cc1c[nH]c2ccccc12)NC(=O)CCNC(=O)c1ccco1 (configuration not stated) -1%
Cc1nc2nc(SCC(=O)c3ccccc3)[nH]c2cc1Br 9.9%
CCc1cc2c(NC(Cc3ccccc3)C(=O)O)ncnc2s1 (configuration not stated) 1.6%
COc1cccc(NC(=O)COc2cc(C)cc3oc(=O)cc(C)c23)c1 0.4%
CCCCN(C)C(=O)C1CCN(Cc2ccccn2)CC1 -1%
Cc1cc(C)cc(OCC(=O)NCc2cc(C)nc3ccccc23)c1 4.6%
O=S1(=O)CC(N2CCC(Cc3ccccc3)CC2)CN1Cc1ccccc1 (configuration not stated) 0.9%
Cc1nc(-c2ccc(F)cc2)c(CC(=O)Nc2cc(S(=O)(=O)N3CCCCC3)ccc2C)s1 -0.4%
COc1ccc(CC(=O)Nc2ccccc2NC(=O)c2ccco2)cc1OC 2.5%
COc1cc(Cl)c(C)cc1NC(=O)CSc1nnc(CN2CCCC2)o1 -2%
COC(=O)[C@@]1(Cc2ccc(F)cc2)[C@H]2c3cc(C(=O)N(C)C)n(CCc4c[nH]c5ccc(OC)cc45)c3C[C@H]2CN1C(=O)c1ccccc1 -3.6%
O=S(=O)(N1CCCCC1)N1CCNCC1 1.7%
Cc1cc(C(=O)NC2CC(C)(C)Cc3c2cnn3-c2ccccc2)n[nH]1 (configuration not stated) -0.7%
COc1ccccc1OCCNc1cc(N2CCOCC2)ccc1[N+](=O)[O-] 2.8%
O=C(Nc1ccccc1)c1ccccc1Br -0.9%
CN(CC(=O)Nc1cccc(F)c1)C(=O)C1=COCCO1 -2.6%
CCC(C)NC(=O)CN(C1CCCCC1)S(C)(=O)=O (configuration not stated) -1.2%
CCOC(=O)c1ccc(NC(=O)CCn2c(=O)oc3ccccc32)cc1 0.1%
Cc1csc(NC(=O)CSc2nnc(-c3cccnc3)o2)n1 -0.1%
O=C(NCc1cc(C(F)(F)F)cc(C(F)(F)F)c1)C1CC(c2cccc(F)c2)=NO1 (configuration not stated) 2%
CCn1cc(CN2CCC(C(=O)Nc3cccc(-c4cccc(Cl)c4)c3)CC2)c(C)n1 0.6%
Cc1ccc(F)cc1NC(=O)CSCc1c(C)noc1C -0.3%
Cc1cccc(NC(=S)NCCc2ccc(F)cc2)c1C 0.7%
CCCCNc1c(-c2cccc(Sc3ccc(OC)cc3)c2)nc2ccccn12 6.5%
Cc1cc(C(=O)OCC(=O)NCc2ccco2)c(C)n1-c1ccccc1 -0.8%
CCc1ccc(CN(C)C(C)C(=O)Nc2ccc(S(=O)(=O)N3CCCC3)cc2)cc1 (configuration not stated) 0.2%
Cc1ccc(-n2ncc3c2CC(C)(C)CC3NC(=O)CCc2cnn(C)c2)cc1 (configuration not stated) -0.7%
CC(=O)c1c(C)[nH]c(C(=O)COC(=O)CCOc2ccc(C)cc2)c1C -2.4%
Cc1ccc(OCCNC(=O)CNC(=O)c2ccc(C)c(C)c2)cc1 -0.6%
O=S(=O)(Nc1ccccc1)c1ccc(NS(=O)(=O)c2cccs2)cc1 -0.1%
Cc1nccn1CCC1CCCCN1C(=O)CCc1nnc(-c2ccsc2)o1 (configuration not stated) -1.2%
C/C(=N/NC(=S)Nc1ccccc1)c1ccc2c(c1)OCO2 -0.4%
CC(NS(=O)(=O)c1ccc(Cl)cc1)C(=O)Nc1ccc2c(c1)OCCO2 (configuration not stated) -0.3%
CCCCOC(=O)c1[nH]c(C)c(C(=O)OC)c1C 1.6%
CCc1nc2ccc(C(=O)NCCNC(C)=O)cn2c1N(CC)Cc1cccc(Br)c1 -0.2%
COc1ccc(C(=O)C2CCCN(C(=O)c3cc(C)on3)C2)cc1F (configuration not stated) -1.4%
CC(C)N(C(=O)[C@H]1C[C@H](CC(=O)NC(C)(C)C)C(=O)N2CCc3c([nH]c4ccc(Cl)cc34)[C@]12C)C(C)C -1.7%
CCOC(=O)c1ccc[n+](CC(=O)Nc2ccccc2OC(F)F)c1 -3.5%
Nc1nnc(SCC(=O)NCC(=O)Nc2ccc(F)c(F)c2F)s1 -2.5%
Cc1cccc(NC(=S)NCc2ccc3[nH]c4c(c3c2)CCCC4)c1 1%
O=C(NNC(=S)NC1CCCCC1)c1ccccc1Cl 0.2%
S=C(NCc1cccs1)Nc1ccc(Cl)cc1 23.7%
O=C(Nc1ccccc1)c1ccc2nsnc2c1 -1.8%
O=C1N=C2SCCN2/C1=C\c1c(Cl)cccc1Cl -0.2%
O=C(c1ccccn1)c1ncc(C(F)(F)F)cc1Cl -0.8%

inhibition, active:
COC(=O)c1sccc1NC(=O)CSc1ccccc1NS(=O)(=O)c1cc(Cl)ccc1Cl 86.3%
O=C(c1ccncc1)N1CCN(S(=O)(=O)c2cc(C(F)(F)F)cc(C(F)(F)F)c2)CC1 106%
O=C(Nc1nnc(SCc2ccc(Cl)cc2Cl)s1)C1COc2ccccc2O1 (configuration not stated) 70%
O=C(Nc1nc2c(F)cc(F)cc2s1)C1COc2ccccc2O1 (configuration not stated) 63.7%
Cc1cc(C(=O)CSc2nc(N)cc(=O)[nH]2)c(C)n1Cc1ccco1 64.3%
Cc1nc2c(OCc3cccc(Cl)c3)cccn2c1N(C)CC1CC1 88.2%
O=C1CCCN1CCCNC(=S)Nc1ccc(F)c(Cl)c1 96.1%
CC(C)c1ccc(NC(=S)NC2CC3C=CC2C3)cc1 (configuration not stated) 73.8%
O=C(COC(=O)c1ccccc1NC(=O)c1ccco1)Nc1ccc2c(c1)OC(F)(F)O2 60.9%
O=[N+]([O-])c1ccc(N/N=C/c2ccccc2)cc1 63.2%
O=C(Nc1nc2ccc([N+](=O)[O-])cc2s1)c1ccc(S(=O)(=O)N2CCCc3ccccc32)cc1 78.1%
COc1cccc(CNc2nc(NCc3cccs3)nc3ccsc23)c1 77.8%
O=C(Nc1cccc(Cl)c1)Nc1ccccc1NS(=O)(=O)c1cccs1 87.7%
COc1ccc(Br)cc1C(=O)NC(=S)Nc1cc(-c2nc3ccccc3[nH]2)ccc1C 70.7%
O=c1c2ccccc2nc2n1C(CSCc1ccccc1)CS2 (configuration not stated) 52.1%
CC(=O)c1c(C)[nH]c(C(=O)COC(=O)c2cccc(S(=O)(=O)N(C)c3ccccc3)c2)c1C 99.3%
COC(=O)c1c(C)[nH]c(C(=O)/C=C/c2ccc(Cl)cc2)c1C 102%
O=C(Cc1ccsc1)N1CCN(S(=O)(=O)c2cc(C(F)(F)F)cc(C(F)(F)F)c2)CC1 53.1%
CCCc1ccc(-c2c(C)sc(NC(=O)c3ccnn3C)c2C#N)cc1 99.7%
Cc1ccc(-c2noc(CCC(=O)Nc3ccccc3N3CCN(C)CC3)n2)cc1 79.9%
Cc1ccccc1C(=O)NC(=S)Nc1ccc(N2CCN(C(=O)c3ccccc3)CC2)cc1 57.1%
O=C(Nc1ccccc1)c1ccccc1NC(=O)C(F)(F)F 57.7%
